Unmarked numbers belong to inactive results. Results filed as inconclusive are left out. Active and inactive are the calls of the source. Calls come from the whole dose curve; as a rule, active = well fitted curve in the direction sought with a large enough effect in the repeat runs; inconclusive = weak or mixed curves; inactive = no such curve, though single readings can be large; an effect the other way counts as inactive or inconclusive.
Assay: Caspase-3/7 induction in CHO-K1 cells by small molecules, qHTS cell viability counter screen (AID 1346979); note: nearly all actives have a fitted effect of over 35% in size; note: potency is the fitted concentration of half-maximal effect
Conditions: CellTiter-Fluor fluorescence, 17 h; series mostly up to 92.4 µM; activity change, negative = cytotoxicity: at the top concentration
Procedure, shortened: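 Cytotoxicity counter screen run in parallel with the caspase-3/7 assay: CHO-K1 cells, 16hr compound treatment at 37C, then CellTiter-Fluor for 1hr before fluorescence reading.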
% is set by controls: 0 for no effect and ±100 for the full control effect.

| SMILES | activity change, negative = cytotoxicity | Potency |
| --- | --- | --- |
| CC(C)COC(=O)COc1cc(Cl)c(Cl)cc1Cl | 9.36% | – |
| Cc1ccc(NC(=O)N(C)C)cc1NC(=O)N(C)C | 3.33% | – |
| CC(C(=O)O)c1ccc(C(=O)c2cccs2)cc1 (stereo unspecified) | 8.01% [at 42.5 µM] | – |
| C=CCOC(=O)COCCC(C)C | 3.39% | – |
| CCNc1nc(N)nc(Cl)n1 | 4.53% | – |
| CC1=CC[C@@]23C[C@@H]1C(C)(C)[C@@H]2CC[C@H]3C | -2.31% | – |
| Cc1cccc2sc(N)nc12 | 5.04% | – |
| Nc1ccc(NC(=O)c2ccc(N)cc2)cc1 | -1.02% | – |
| CCCCOCCOC(=O)c1cccnc1 | 2.82% [at 42.5 µM] | – |
| COc1ccc(-c2cc(=S)ss2)cc1 | – | 29.8 µM (active) |
| OCC(CO)n1cnc(-c2ccc(F)cc2)c1-c1ccnc(Oc2ccccc2)n1 | 1.22% | – |
| O=[N+]([O-])c1ccc2ncccc2c1 | -1.75% | – |
| CCC1CCC(CCC(=O)O)C1 (stereo unspecified) | 4.48% | – |

Assay: Caspase-3/7 induction in CHO-K1 cells by small molecules, qHTS assay (AID 1346980); note: nearly all actives have a fitted effect of over 15% in size
Conditions: CHO-K1 caspase-3/7 induction, Caspase-Glo luminescence, 17 h; series mostly up to 92.4 µM; caspase-3/7 activation: at the top concentration
Procedure, shortened: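 Wild-type CHO-K1 cells exposed to compounds for 17hr at 37 C, 5% CO2. Caspase-3/7 activity then measured by Caspase-Glo 3/7 luminescence after 30min at room temperature.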

| SMILES | caspase-3/7 activation | outcome |
| --- | --- | --- |
| Cc1ccc(Nc2c(F)cccc2Cl)c(CC(=O)O)c1 | -0.243% [at 42.5 µM] | – |
| C=C(C)C(=O)OCCC(F)(F)C(F)(F)C(F)(F)C(F)(F)C(F)(F)C(F)(F)F | 2.54% | – |
| C=C(C)c1ccccc1 | -1.73% | – |
| CC(C)OC(=O)c1ccccc1C(=O)OC(C)C | 0.624% | – |
| Cc1cc(CCC(=O)OCCOCCOCCOC(=O)CCc2cc(C)c(O)c(C(C)(C)C)c2)cc(C(C)(C)C)c1O | -0.97% | – |
| Cc1cc(CCCOc2c(C)cc(-c3noc(C(F)(F)F)n3)cc2C)on1 | 0.0183% [at 42.5 µM] | – |
| O=c1[nH][nH]c(=O)c2cc([N+](=O)[O-])ccc12 | 0.268% | – |
| CCOC(=O)N1CCC(Nc2ccc(Cl)cc2N)CC1 | -0.0244% [at 42.5 µM] | – |
| O=C1OC[C@H](Cc2cccc(O)c2)[C@H]1Cc1cccc(O)c1 | -0.646% [at 42.5 µM] | – |
| COc1ccc2nc(S(=O)Cc3ncc(C)c(OC)c3C)[nH]c2c1 (stereo unspecified) | – | inactive |
| CC(=O)OCC1=C(C(=O)O)N2C(=O)[C@@H](NC(=O)CSc3ccncc3)[C@H]2SC1 | -1.65% [at 42.5 µM] | – |
| CSSc1ccoc1C | -1.22% | – |
| CCCCCCCC/C=C\CCCCCCCC(=O)OCCO | 1.4% | – |
| CCC(CO)(CO)CO | 0.356% | – |
| CC1CCc2nccnc21 (stereo unspecified) | -0.116% | – |
| CCCCC[C@H](O)/C=C/[C@H]1[C@H](O)CC(=O)[C@@H]1C/C=C\CCCC(=O)O | 0.0125% [at 42.5 µM] | – |
| C[C@H](CS)C(=O)N1CCC[C@H]1C(=O)O | 0.25% [at 42.5 µM] | – |
| COc1ccc(CCN(C)CCCN2CCc3cc(OC)c(OC)cc3CC2=O)cc1OC | -0.564% [at 42.5 µM] | – |
| CC(CN(CCN(CC(C)OCCO)CC(C)OCCO)CC(C)OCCO)OCCO (stereo unspecified) | -0.114% | – |

| SMILES | caspase-3/7 activation | outcome |
| --- | --- | --- |
| CC(C)COC(=O)COc1cc(Cl)c(Cl)cc1Cl | 0.177% | – |
| Cc1ccc(NC(=O)N(C)C)cc1NC(=O)N(C)C | -0.246% | – |
| CC(C(=O)O)c1ccc(C(=O)c2cccs2)cc1 (stereo unspecified) | -3.45% [at 42.5 µM] | – |
| CCCCCCCCCCCC(=O)OCC(O)CO (stereo unspecified) | -2.28% | – |
| C=CCOC(=O)COCCC(C)C | 1.08% | – |
| CCNc1nc(N)nc(Cl)n1 | 0.0017% | – |
| O=C(CCS)OCC(COC(=O)CCS)(COC(=O)CCS)COC(=O)CCS | -0.559% | – |
| CC1=CC[C@@]23C[C@@H]1C(C)(C)[C@@H]2CC[C@H]3C | 0.0918% | – |
| CC(=O)Oc1cccc(O)c1 | -0.16% [at 42.5 µM] | – |
| Cc1cccc2sc(N)nc12 | -1.71% | – |
| Nc1ccc(NC(=O)c2ccc(N)cc2)cc1 | -0.514% | – |
| CCCCOCCOC(=O)c1cccnc1 | -0.829% [at 42.5 µM] | – |
| Cc1ccc(S(=O)(=O)NC(=O)NC2CCCCC2)cc1 | -1.44% [at 42.5 µM] | – |
| COc1ccc(-c2cc(=S)ss2)cc1 | -4.84% [at 42.5 µM] | – |
| OCC(CO)n1cnc(-c2ccc(F)cc2)c1-c1ccnc(Oc2ccccc2)n1 | -0.714% | – |
| O=[N+]([O-])c1ccc2ncccc2c1 | -0.0306% | – |
| FC(F)(F)C(F)(F)C(F)(F)C(F)(F)CCI | -1.18% [at 42.5 µM] | – |
| COc1ccc(/C=C/C(=O)c2ccc(OC)cc2OC)cc1 | -0.0019% [at 42.5 µM] | – |
| CCC1CCC(CCC(=O)O)C1 (stereo unspecified) | -0.259% | – |

— PubChem BioAssay (Tox21)
